Assay results from PubChem BioAssay (EPA / NIEHS).
Active and inactive are the calls of the source. The calls were made as follows: active = hit-call score of the fitted dose curve at least 0.9, where 1 is the maximum; inactive = score below 0.9.

Tests used:
[1] = CEETOX_H295R_PROG: CeeTox H295R High-throughput Steroidogenesis Assay for Progesterone (PROG) (AID 2283442); conditions: actives raise or lower the signal;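 as to AC50: human H295R adrenal cells primed with 10 µM forskolin before dosing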
Method in brief: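 Measured analyte is progesterone secreted by H295R cells at 48 h of chemical treatment, following 10 uM forskolin priming. Quantitation used HPLC-MS/MS against a 7-point standard curve; cytotoxicity was checked by MTT absorbance.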

[2] = read-out: Tumor necrosis factor receptor superfamily member 6 (Homo sapiens) (UniProt P25445); experiment: LTEA_HepaRG_FAS: Life Technologies and Expression Analysis (LTEA) Assay for Fas cell surface death receptor (FAS) using HepaRG (AID 2283447); conditions: mRNA level, 48 h; actives raise or lower the signal
Method in brief: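 FAS transcript level was measured by TaqMan qRT-PCR against three housekeeping genes after 48 h chemical exposure. Cells were HepaRG, 0.5% DMSO vehicle, with a top concentration of 100 uM and half-log dilutions over eight points, in duplicate.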

[3] = read-out: Fatty acid synthase (Homo sapiens) (UniProt P49327); experiment: LTEA_HepaRG_FASN: Life Technologies and Expression Analysis (LTEA) Assay for Fatty Acid Synthase (FASN) using HepaRG (AID 2283448); conditions: mRNA level, 48 h; actives raise or lower the signal;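 as to AC50: differentiated human HepaRG liver cells in serum-free induction medium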
Method in brief: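 Cells were plated, cultured 48 h, switched to serum-free induction medium, then dosed in duplicate (max 100 uM, half-log dilutions, 0.5% DMSO) for 48 h. RNA was then isolated and FASN quantified by qRT-PCR.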

[4] = read-out: Cyclin D2 (CCND2), CCND2 (gene 894); experiment: LTEA_HepaRG_CCND2: Life Technologies and Expression Analysis (LTEA) Assay for Cyclin D2 (CCND2) using HepaRG (AID 2283449); conditions: mRNA level, 48 h; actives raise or lower the signal
Method in brief: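 CCND2 transcript levels, quantified by qRT-PCR and normalised to three housekeeping genes, were fitted bidirectionally against 0.5% DMSO. HepaRG cultures were dosed 48 h in duplicate with an 8-point half-log series up to 100 uM.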

[5] = read-out: Cyclin Dependent Kinase Inhibitor 1A (CDKN1A), CDKN1A (gene 1026); experiment: LTEA_HepaRG_CDKN1A: Life Technologies and Expression Analysis (LTEA) Assay for Cyclin Dependent Kinase Inhibitor 1A (CDKN1A) using HepaRG (AID 2283450); conditions: mRNA level, 48 h; actives raise or lower the signal
Method in brief: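 Gain or loss of CDKN1A transcript is scored by bidirectional fitting against 0.5% DMSO vehicle. Human HepaRG cultures receive chemicals for 48 h across an 8-point series peaking at 100 uM; expression comes from qRT-PCR.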

[6] = read-out: Cyclin D1 (CCND1), CCND1 (gene 595); experiment: LTEA_HepaRG_CCND1: Life Technologies and Expression Analysis (LTEA) Assay for Cyclin D1 (CCND1) using HepaRG (AID 2283451); conditions: mRNA level, 48 h; actives raise or lower the signal;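 as to AC50: differentiated human HepaRG liver cells in serum-free induction medium; TaqMan qRT-PCR transcript level normalised to ACTB GAPDH and POLR2A housekeeping genes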
Method in brief: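 Expression change is measured by qRT-PCR in HepaRG cells after 48 h treatment across eight concentrations topping at 100 uM, with duplicate wells and DMSO (0.5%) serving as baseline for bidirectional fitting.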

[7] = read-out: catalase (CAT), CAT (gene 847); experiment: LTEA_HepaRG_CAT: Life Technologies and Expression Analysis (LTEA) Assay for catalase (CAT) using HepaRG (AID 2283452); conditions: mRNA level, 48 h; actives raise or lower the signal;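 as to AC50: TaqMan qRT-PCR signal normalized to ACTB GAPDH and POLR2A housekeeping genes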
Method in brief: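 Expression of CAT was quantified by TaqMan qRT-PCR with ACTB/GAPDH/POLR2A normalization after 48 h chemical exposure of HepaRG. Eight-point half-log series, top 100 uM, in 0.5% DMSO; gain or loss fitted against vehicle.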

[8] = read-out: flavin-containing dimethylaniline monooxygenases 3 (FMO3), FMO3 (gene 2328); experiment: LTEA_HepaRG_FMO3: Life Technologies and Expression Analysis (LTEA) Assay for flavin-containing dimethylaniline monooxygenases 3 (FMO3) using HepaRG (AID 2283453); conditions: mRNA level, 48 h; actives raise or lower the signal;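 as to AC50: differentiated human HepaRG liver cells in serum-free induction medium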
Method in brief: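 FMO3 transcript quantified by TaqMan qRT-PCR against three housekeeping genes after 48 h chemical exposure of HepaRG cells. Eight-point half-log series, top 100 uM, 0.5% DMSO vehicle; phenobarbital 1mM induction control; up- or down-regulation fitted.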

[9] = read-out: Cytochrome P450 (CYP1A1), CYP1A1 (gene 1543); experiment: LTEA_HepaRG_CYP1A1: Life Technologies and Expression Analysis (LTEA) Assay for Cytochrome P450 (CYP1A1) using HepaRG (AID 2283454); conditions: mRNA level, 48 h; actives raise or lower the signal
Method in brief: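 Using HepaRG cultures with 0.5% DMSO as vehicle, eight-concentration exposures (max 100 uM) lasted 48 h. Transcript levels were measured by TaqMan qRT-PCR and normalized to ACTB, GAPDH and POLR2A.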

[10] = read-out: CFLAR gene, CFLAR (gene 8837); experiment: LTEA_HepaRG_CFLAR: Life Technologies and Expression Analysis (LTEA) Assay for CFLAR gene using HepaRG (AID 2283455); conditions: mRNA level, 48 h; actives raise or lower the signal
Method in brief: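 Transcript level by qRT-PCR (normalized to ACTB, GAPDH and POLR2A) after 48 h chemical exposure of HepaRG cells, top concentration 100 uM with half-log steps, 0.5% DMSO vehicle, duplicates; fitted bidirectionally against DMSO baseline.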

[11] = read-out: Forkhead box O1 (FOXO1), FOXO1 (gene 2308); experiment: LTEA_HepaRG_FOXO1: Life Technologies and Expression Analysis (LTEA) Assay for Forkhead box O1 (FOXO1) using HepaRG (AID 2283456); conditions: mRNA level, 48 h; actives raise or lower the signal
Method in brief: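 FOXO1 transcript quantified by qRT-PCR after 48 h chemical exposure (top 100 uM, half-log steps, 0.5% DMSO) of HepaRG cells, housekeeping-normalized (ACTB/GAPDH/POLR2A). Changes fitted in both directions relative to vehicle.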

[12] = read-out: growth arrest and DNA damage 45 (GADD45A), GADD45A (gene 1647); experiment: LTEA_HepaRG_GADD45A: Life Technologies and Expression Analysis (LTEA) Assay for growth arrest and DNA damage 45 (GADD45A) using HepaRG (AID 2283458); conditions: mRNA level, 48 h; actives raise or lower the signal
Method in brief: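 Transcript induction or loss, quantified by TaqMan qRT-PCR against three housekeeping genes, is the read-out. HepaRG cells received chemicals for 48 h across eight half-log concentrations from 100 uM in 0.5% DMSO; gain and loss fitted relative to DMSO.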

[13] = read-out: Forkhead box O3 (FOXO3), FOXO3 (gene 2309); experiment: LTEA_HepaRG_FOXO3: Life Technologies and Expression Analysis (LTEA) Assay for Forkhead box O3 (FOXO3) using HepaRG (AID 2283459); conditions: mRNA level, 48 h; actives raise or lower the signal
Method in brief: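 FOXO3 transcript measured by qRT-PCR (normalized to ACTB, GAPDH, POLR2A) after 48 h exposure of HepaRG cells in serum-free induction medium. Duplicates, eight half-log concentrations up to 100 uM, 0.5% DMSO; gain or loss fitted against DMSO.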

[14] = read-out: ABC Transporter (ABCB1), ABCB1 (gene 5243); experiment: LTEA_HepaRG_ABCB1: Life Technologies and Expression Analysis (LTEA) Assay for ABC Transporter (ABCB1) using HepaRG (AID 2283460); conditions: mRNA level, 48 h; actives raise or lower the signal
Method in brief: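 ABCB1 transcript level measured by TaqMan qRT-PCR against three housekeeping genes after 48 h chemical exposure of differentiated HepaRG cells. Top concentration 100 uM, half-log steps, eight points, 0.5% DMSO vehicle; bidirectional fit relative to DMSO.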

[15] = read-out: growth arrest and DNA damage 45 (GADD45B), GADD45B (gene 4616); experiment: LTEA_HepaRG_GADD45B: Life Technologies and Expression Analysis (LTEA) Assay for growth arrest and DNA damage 45 (GADD45B) using HepaRG (AID 2283461); conditions: mRNA level, 48 h; actives raise or lower the signal
Method in brief: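 Human HepaRG monolayers receive chemicals for 48 h at eight half-log concentrations, highest 100 uM, in 0.5% DMSO. Expression is measured by TaqMan qRT-PCR and normalized to ACTB, GAPDH and POLR2A.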

[16] = read-out: ABC Transporter (ABCC3), ABCC3 (gene 8714); experiment: LTEA_HepaRG_ABCC3: Life Technologies and Expression Analysis (LTEA) Assay for ABC Transporter (ABCC3) using HepaRG (AID 2283462); conditions: mRNA level, 48 h; actives raise or lower the signal
Method in brief: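 Transcriptional change of ABCC3 in HepaRG after 48 h treatment, determined by qRT-PCR normalized to endogenous controls. Concentrations spanned eight half-log steps to 100 uM in 0.5% DMSO.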

[17] = read-out: ABC Transporter (ABCB11), ABCB11 (gene 8647); experiment: LTEA_HepaRG_ABCB11: Life Technologies and Expression Analysis (LTEA) Assay for ABC Transporter (ABCB11) using HepaRG (AID 2283463); conditions: mRNA level, 48 h; actives raise or lower the signal
Method in brief: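 ABCB11 transcript levels quantified by TaqMan qRT-PCR against three housekeeping genes after 48 h chemical exposure of HepaRG cultures. Concentrations up to 100 uM in half-log steps, 0.5% DMSO vehicle; both induction and suppression scored.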

[18] = CEETOX_H295R_ESTRADIOL: CeeTox H295R High-throughput Steroidogenesis Assay for Estradiol (AID 2283440); conditions: actives raise or lower the signal;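 also: estradiol secreted into medium quantified by LC-MS/MS after dansyl derivatisation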
Method in brief: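 Readout is estradiol in conditioned medium, quantified by reverse-phase HPLC-MS/MS against a 7-point standard curve. Cells: H295R, forskolin-stimulated, then dosed 48 h in 0.1% DMSO; activity fitted in both directions relative to DMSO.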

[19] = CEETOX_H295R_ESTRONE: CeeTox H295R High-throughput Steroidogenesis Assay for Estrone (AID 2283441); conditions: actives raise or lower the signal;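 as to AC50: human adrenal H295R cells prestimulated with forskolin for two days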
Method in brief: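 Estrone secreted into medium quantified by LC-MS/MS after dansyl chloride derivatization, following 48 h chemical exposure (0.1% DMSO final) of forskolin-prestimulated (10 uM, 48 h) H295R cells; gain or loss fitted against DMSO; MTT viability in same wells.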

[20] = CEETOX_H295R_TESTO: CeeTox H295R High-throughput Steroidogenesis Assay for Testosterone (TESTO) (AID 2283457); conditions: actives raise or lower the signal;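 as to AC50: cells exposed to chemicals for 48 h before medium collection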
Method in brief: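 Steroidogenesis in H295R cells following OECD 456 with minor changes; 48 h exposure. Medium testosterone by HPLC-MS/MS, DMSO as baseline, with MTT viability run in parallel.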

Measured: AC50

Chain of Fatty acid synthase (Homo sapiens) (P49327 whole entry, looked up): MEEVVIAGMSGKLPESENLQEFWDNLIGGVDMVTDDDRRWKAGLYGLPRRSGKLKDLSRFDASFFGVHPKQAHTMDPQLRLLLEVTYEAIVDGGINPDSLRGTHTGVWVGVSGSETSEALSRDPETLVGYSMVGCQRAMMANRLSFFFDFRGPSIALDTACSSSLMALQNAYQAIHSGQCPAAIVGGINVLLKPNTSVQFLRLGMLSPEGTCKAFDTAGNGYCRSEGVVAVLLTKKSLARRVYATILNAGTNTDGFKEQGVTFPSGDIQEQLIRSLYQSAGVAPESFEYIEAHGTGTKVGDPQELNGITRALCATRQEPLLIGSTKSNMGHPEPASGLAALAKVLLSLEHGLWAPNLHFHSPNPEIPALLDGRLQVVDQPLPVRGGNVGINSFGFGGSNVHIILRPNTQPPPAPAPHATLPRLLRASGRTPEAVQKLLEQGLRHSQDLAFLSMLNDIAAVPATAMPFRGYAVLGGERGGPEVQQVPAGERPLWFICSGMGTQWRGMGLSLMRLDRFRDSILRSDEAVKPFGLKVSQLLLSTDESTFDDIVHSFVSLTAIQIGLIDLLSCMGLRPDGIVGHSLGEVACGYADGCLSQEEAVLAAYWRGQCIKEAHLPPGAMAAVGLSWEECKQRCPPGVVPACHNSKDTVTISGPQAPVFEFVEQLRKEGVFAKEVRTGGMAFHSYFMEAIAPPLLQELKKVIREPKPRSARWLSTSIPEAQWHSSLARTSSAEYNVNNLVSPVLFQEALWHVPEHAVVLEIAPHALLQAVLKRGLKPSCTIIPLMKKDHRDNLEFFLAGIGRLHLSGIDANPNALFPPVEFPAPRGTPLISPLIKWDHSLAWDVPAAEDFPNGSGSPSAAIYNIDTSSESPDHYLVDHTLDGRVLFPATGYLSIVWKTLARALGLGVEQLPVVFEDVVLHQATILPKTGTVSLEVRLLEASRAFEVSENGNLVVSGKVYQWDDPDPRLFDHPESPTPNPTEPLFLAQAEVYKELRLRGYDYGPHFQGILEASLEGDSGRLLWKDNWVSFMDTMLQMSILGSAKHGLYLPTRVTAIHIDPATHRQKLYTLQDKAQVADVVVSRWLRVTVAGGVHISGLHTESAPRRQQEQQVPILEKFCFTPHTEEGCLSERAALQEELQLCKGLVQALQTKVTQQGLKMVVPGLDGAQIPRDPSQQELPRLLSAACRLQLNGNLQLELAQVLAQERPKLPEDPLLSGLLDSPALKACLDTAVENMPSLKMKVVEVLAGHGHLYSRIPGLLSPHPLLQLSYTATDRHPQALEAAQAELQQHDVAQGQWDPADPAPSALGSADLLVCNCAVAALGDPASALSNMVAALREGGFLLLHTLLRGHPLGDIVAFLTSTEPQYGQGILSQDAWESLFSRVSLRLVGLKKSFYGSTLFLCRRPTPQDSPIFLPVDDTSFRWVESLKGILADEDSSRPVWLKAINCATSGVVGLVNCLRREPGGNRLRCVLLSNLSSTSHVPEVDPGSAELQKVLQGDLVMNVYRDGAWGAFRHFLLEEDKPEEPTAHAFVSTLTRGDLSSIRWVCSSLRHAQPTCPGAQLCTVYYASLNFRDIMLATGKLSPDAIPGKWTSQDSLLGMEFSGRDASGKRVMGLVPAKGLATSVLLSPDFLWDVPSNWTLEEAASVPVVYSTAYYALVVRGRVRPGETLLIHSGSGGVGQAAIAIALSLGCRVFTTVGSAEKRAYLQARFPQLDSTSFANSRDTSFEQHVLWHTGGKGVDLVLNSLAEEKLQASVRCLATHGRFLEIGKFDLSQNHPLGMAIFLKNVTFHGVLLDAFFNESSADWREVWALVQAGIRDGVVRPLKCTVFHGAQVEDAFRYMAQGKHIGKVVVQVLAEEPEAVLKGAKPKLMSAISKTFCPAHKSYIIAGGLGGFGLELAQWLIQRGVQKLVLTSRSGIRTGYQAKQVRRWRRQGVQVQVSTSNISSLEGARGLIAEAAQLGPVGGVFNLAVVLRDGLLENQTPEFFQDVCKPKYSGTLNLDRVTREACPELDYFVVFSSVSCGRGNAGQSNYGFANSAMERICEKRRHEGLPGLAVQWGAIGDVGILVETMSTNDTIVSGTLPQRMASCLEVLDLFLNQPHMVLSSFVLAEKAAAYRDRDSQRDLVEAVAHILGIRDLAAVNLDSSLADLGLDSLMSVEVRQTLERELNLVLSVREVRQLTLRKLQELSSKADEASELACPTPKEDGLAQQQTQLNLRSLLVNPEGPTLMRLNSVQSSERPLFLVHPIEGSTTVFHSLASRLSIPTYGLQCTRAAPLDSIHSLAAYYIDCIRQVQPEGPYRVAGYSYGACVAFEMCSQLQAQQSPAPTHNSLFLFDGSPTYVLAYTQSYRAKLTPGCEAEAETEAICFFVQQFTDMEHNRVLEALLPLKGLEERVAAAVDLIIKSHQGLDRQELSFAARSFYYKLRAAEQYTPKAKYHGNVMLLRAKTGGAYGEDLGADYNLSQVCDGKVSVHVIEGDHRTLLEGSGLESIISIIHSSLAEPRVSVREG

CCCCCCCC[Si](OCC)(OCC)OCC
inactive: [1] | [2] | [3] | [4] | [5] | [6] | [7] | [8] | [9] | [10] | [11] | [12] | [13] | [14] | [15] | [16] | [17]

Cc1c2ccccc2c(C)c2c1ccc1ccccc12
inactive: [18] | [1] | [4] | [20] | [14]
active: [19] 0.657 µM | [2] 66.1 µM | [3] 51 µM | [5] 35.1 µM | [6] 86.4 µM | [7] 48.5 µM | [8] 34.2 µM | [9] 11.9 µM | [10] 40.9 µM | [11] 75 µM | [12] 61.9 µM | [13] 13 µM | [15] 50 µM | [16] 12.7 µM | [17] 30.6 µM

CC(C)(c1cc(Br)c(O)c(Br)c1)c1cc(Br)c(O)c(Br)c1
active: [1] 4.87 µM | [2] 92.5 µM | [5] 92.3 µM | [6] 47.8 µM | [10] 71.8 µM | [13] 89.2 µM | [17] 9.94 µM
inactive: [3] | [4] | [7] | [8] | [9] | [11] | [12] | [14] | [16]

O=C(OCCCCCCOC(=O)c1ccccc1)c1ccccc1
inactive: [2] | [3] | [4] | [5] | [6] | [7] | [9] | [10] | [11] | [12] | [13] | [14] | [15] | [16] | [17]

O=C(Nc1ccc(Cl)cc1)Nc1ccc(Cl)c(Cl)c1
inactive: [18] | [19] | [6] | [10] | [20] | [16]
active: [1] 0.318 µM | [2] 23.1 µM | [3] 17.5 µM | [7] 16.6 µM | [8] 22.9 µM | [9] 27.7 µM | [11] 18.6 µM | [12] 21.7 µM | [13] 11.8 µM | [14] 18.9 µM | [15] 22.9 µM | [17] 15 µM

Oc1ccc2ccccc2c1
inactive: [1] | [2] | [3] | [4] | [6] | [7] | [8] | [10] | [11] | [12] | [13] | [14] | [15] | [16] | [17]
active: [9] 66.8 µM | [20] 82.4 µM

CC(C)(O)c1ccc(CNC(=O)c2cccnc2Oc2ccc3nonc3c2)cc1
active: [9] 34.7 µM | [14] 50 µM
inactive: [2] | [3] | [4] | [5] | [6] | [7] | [8] | [10] | [11] | [12] | [13] | [15] | [16] | [17]
